CHT inh – inhibitors of human choline transporter CHT | Q9GZV3 | CHT-expressing cells, membrane potential dye, choline response; active compounds read low | B-score at 10 µM | hit rate 0.86% among 310,000;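 active means B-score over 3 SD under the library average, and starting fluorescence ratio not unusually high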;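 further: choline stimulus applied at its EC90 after an EC20 pre-addition; B-score computed on integrated fluorescence ratio after choline addition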
Target sequence (Q9GZV3 whole entry, looked up): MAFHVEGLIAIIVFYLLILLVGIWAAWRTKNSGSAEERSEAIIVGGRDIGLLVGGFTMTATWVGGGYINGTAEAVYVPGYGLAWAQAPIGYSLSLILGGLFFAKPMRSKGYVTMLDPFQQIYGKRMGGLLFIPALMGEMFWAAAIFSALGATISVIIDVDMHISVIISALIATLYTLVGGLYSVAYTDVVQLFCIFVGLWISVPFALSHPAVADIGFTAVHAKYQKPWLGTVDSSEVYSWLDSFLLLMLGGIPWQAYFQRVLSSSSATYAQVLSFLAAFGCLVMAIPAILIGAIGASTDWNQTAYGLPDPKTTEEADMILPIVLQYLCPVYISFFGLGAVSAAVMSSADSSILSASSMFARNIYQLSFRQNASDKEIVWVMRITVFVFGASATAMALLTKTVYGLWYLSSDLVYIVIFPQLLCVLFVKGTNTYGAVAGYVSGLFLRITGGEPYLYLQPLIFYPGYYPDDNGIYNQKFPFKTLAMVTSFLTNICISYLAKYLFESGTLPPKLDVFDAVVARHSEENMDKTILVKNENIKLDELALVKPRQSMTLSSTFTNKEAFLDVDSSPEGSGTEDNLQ
HDAC3 inhib – inhibitors of human histone deacetylase 3 | O15379 | recombinant HDAC3, fluorogenic peptide/trypsin coupled, fluorescence | inhibition, % at 8.3 µM | hit rate 0.15% among 320,000 | AID 2718; in the data active means inhibition above about 26%, passing the limit was not always enough
ANO1 activ – activates or potentiates the mouse TMEM16A chloride channel; B-score at 10 µM; Q8BHY3; HEK293 TMEM16A/YFP-H148Q/I152L, iodide quench fluorescence; active compounds read low; hit rate 0.3% among 340,000;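 active means fluorescence-ratio B-score plate-corrected deviation score at least 3 library SD below zero, with starting fluorescence score within 5 deviations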;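 further: channel opened by trigger with iodide after compound preincubation; score built on the fluorescence ratio of max minus min over baseline; more negative score means more quench and so TMEM16A activation or potentiation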
PHOSPHO1 inh – blocks human PHOSPHO1 phosphatase activity | recombinant PHOSPHO1, absorbance phosphatase assay | inhibition, % at 13.3 µM | hit rate 1.1% among 290,000 | AID 1565; in the data active means inhibition above about 60%
CHT PAM – human CHT allosteric activation; Q9GZV3; CHT-expressing cells, membrane potential dye, choline EC20; active compounds read high; LV-AA mutant CHT in HEK293 cells; B-score at 10 µM; hit rate 0.49% among 310,000; AID 488977;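 active means initial fluorescence not abnormally high and integrated response B-score, plate-corrected, over 3 SD above library mean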
TMEM16A inh – mouse TMEM16A channel inhibition, primary screen | normalized B-score (activity score, 25-100; higher = stronger inhibition) at 10 µM | HEK293 TMEM16A/YFP iodide influx fluorescence, ionomycin | hit rate 1.2% among 310,000 | Q8BHY3 | AID 588511;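 active means ratio plate-corrected score three or more library SD toward inhibition, starting fluorescence score within five deviations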;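 further: score derived from kinetic fluorescence span divided by baseline fluorescence per well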
* = called active by the depositor; i = inactive; x = not tested or not shown. Only some compounds are listed: those with a hit (about 3.2% of all), similar ones and a draw of the others.

SMILES | CHT inh | HDAC3 inhib | ANO1 activ | PHOSPHO1 inh | CHT PAM | TMEM16A inh
C=CCn1c(-c2ccccc2)c[nH]c1=S | i | -2 | i | 79* | i | i
CCO[C@@H]1OC(C(=O)O)=C[C@H](c2ccc(Br)cc2)[C@H]1CCCO | i | 41* | i | 40 | i | i
C[C@@H](C(=O)NCCc1ccccc1F)N1C(=O)N2CCc3c([nH]c4ccccc34)[C@@]2(C)C1=O | i | 2 | i | 24 | i | 25*
CCOc1ccc(NC(=S)/C(=C(\[O-])c2ccc(C)c([N+](=O)[O-])c2)[n+]2ccccc2)cc1 | i | 7 | i | 93* | i | i
Cc1cc(C)c2c(N=NN3CCCCC3)[nH]nc2n1 | i | 6 | i | -24 | i | i
COc1ccc(N(C)C(=O)c2cc3c(s2)-c2ccccc2OC3)c(OC)c1 | i | 5 | i | 33 | i | i
Cc1ccc(S(=O)(=O)c2c(N)n(Cc3ccco3)c3nc4ccccc4nc23)cc1C | i | -38 | i | 17 | i | 25*
CCn1c(-c2cc(-c3cccc(OC)c3)nc3ccccc23)n[nH]c1=S | i | 1 | i | 92* | i | i
Cc1ccc(-c2n[nH]c(=S)n2Cc2ccccc2)cc1 | i | 3 | i | 100* | i | i
COc1ccc(CNC(=O)CN2C(=O)COc3ccc(S(=O)(=O)NC4CCCC4)cc32)cc1 | i | 4 | i | 43 | i | i
Fc1ccc(-c2cc3nc(-c4ccccc4)cc(N4CCOCC4)n3n2)cc1 | i | -9 | i | 6 | i | i
Cc1ccc(N/N=C2/CCCNC2=O)cc1 | i | 2 | i | 93* | i | i
O=C(c1cccc(S(=O)(=O)N2CCN(c3ccc(F)cc3)CC2)c1)N1CCCC(C(F)(F)F)C1 (stereo not drawn) | i | 5 | i | x | i | 25*
COc1ccc(NC(=O)CN(C2CCCCC2)S(C)(=O)=O)cc1OC | i | 0 | i | 16 | i | i
Cc1ccc(NC(=O)COc2ccccc2)cc1S(=O)(=O)N1CCCCCC1 | i | 3 | i | x | i | 25*
Cn1cccc1Cc1nnc(SCC(=O)N2CCc3ccccc32)n1CCc1ccccc1 | i | -4 | i | -6 | i | i
CCOC(=O)c1sc2nc(C)nc(NCc3ccc(Cl)cc3)c2c1C | i | -5 | i | 35 | i | i
N/C(=N\OC(=O)C12CC3CC(CC(C3)C1)C2)c1ccccc1 | i | 4 | i | 46 | i | i
CCOc1ccccc1-n1nnnc1SCC(=O)Nc1cc(C)on1 | i | -5 | i | 62* | i | i
O=C(NCc1ccccc1F)C(=O)NCC1OCCCN1S(=O)(=O)c1cccs1 (stereo not drawn) | i | -2 | i | 75* | i | i
O=C(C1CCN(S(=O)(=O)c2cccc3nsnc23)CC1)N1CCN(c2ccccc2F)CC1 | i | 1 | i | -30 | i | i
C/C(=C\C(=O)c1ccc(Br)cc1)NCc1ccc(C)cc1 | i | -1 | i | 13 | i | 100*
C=C(C)COc1ccc(-c2n[nH]c(C)c2-c2ccc(Br)cc2)c(O)c1 | i | 7 | i | 16 | i | i
Cn1c(C2CCCN2C(=O)OC(C)(C)C)n[nH]c1=S (stereo not drawn) | i | 0 | i | 97* | i | i
CCCc1c(C)nn(-c2ncccc2[N+](=O)[O-])c1C | i | 3 | i | 60* | i | i
SMILES | CHT inh | HDAC3 inhib | ANO1 activ | PHOSPHO1 inh | CHT PAM | TMEM16A inh
COc1ccc(C)cc1Nc1n[n+](-c2ccccc2)c(-c2ccc(NC(C)=O)cc2)s1 | i | 10 | i | -2 | i | i
O=c1cc(C(F)(F)F)nc(SCc2cccc3ccccc23)[nH]1 | i | 6 | i | 15 | i | 25*
COc1ccc(OC)c2cc3ccccc3cc12 | x | x | -8.3* | x | x | x
COCc1ccc(C(=O)Nc2cccc(S(=O)(=O)N(C)c3ccccc3)c2)cc1 | x | 6 | i | x | x | x
COc1ccccc1NS(=O)(=O)c1ccc(C(=O)Nc2ncccc2O)cc1 | x | 79* | i | x | x | x
Cn1nnc2cc(C(=O)NC3CC3)ccc21 | i | -1 | -29* | -12 | i | i

Screening results deposited in PubChem by several laboratories.
